An excerpt weighted towards active compounds, which were near 4% of everything screened.
GALC G270D up: galactocerebrosidase G270D activity enhancement, cell-based. P54803. hit rate 0.1% among 45,000. Potency, µM (highest dose often 57.5 µM), most hits filed as activators. 145M-Twi-hGALC-G270D cells (Twitcher mouse brain line with human GALC G270D), HMU-beta-Gal fluorescence, 48 h; further: potency means the concentration at half of the fitted maximal effect; 0% is about no effect; nearly all actives have a fitted effect of over 65% in size
Target sequence (P54803 whole entry G286D): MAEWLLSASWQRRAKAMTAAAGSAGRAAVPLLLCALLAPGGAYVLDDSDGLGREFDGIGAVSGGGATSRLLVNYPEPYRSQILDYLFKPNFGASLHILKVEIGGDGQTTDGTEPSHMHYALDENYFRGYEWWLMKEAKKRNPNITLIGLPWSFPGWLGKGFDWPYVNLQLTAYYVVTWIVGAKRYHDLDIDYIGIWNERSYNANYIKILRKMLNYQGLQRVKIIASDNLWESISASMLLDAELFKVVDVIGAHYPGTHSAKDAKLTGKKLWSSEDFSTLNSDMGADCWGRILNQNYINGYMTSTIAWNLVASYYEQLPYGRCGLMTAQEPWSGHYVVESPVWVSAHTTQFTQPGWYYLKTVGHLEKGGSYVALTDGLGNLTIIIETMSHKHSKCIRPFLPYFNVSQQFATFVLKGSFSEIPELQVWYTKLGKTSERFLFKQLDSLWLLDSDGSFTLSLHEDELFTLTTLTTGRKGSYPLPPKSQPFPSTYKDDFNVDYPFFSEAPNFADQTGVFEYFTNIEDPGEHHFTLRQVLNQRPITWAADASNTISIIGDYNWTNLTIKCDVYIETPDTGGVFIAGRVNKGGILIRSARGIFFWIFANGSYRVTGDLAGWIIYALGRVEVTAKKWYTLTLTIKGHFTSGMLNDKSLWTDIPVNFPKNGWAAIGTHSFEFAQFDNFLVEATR
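Live 145M-Twi cells (Twitcher mouse brain-derived, GALC-null) stably expressing human GALC-G270D, with a wild-type GALC line, were compound-treated. Residual GALC activity was then read as fluorescence from 0.1 mM final HMU-β-gal at pH 5.2; higher signal means activation.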
p53null 32C kill: p53 null cell cytotoxicity, permissive temperature. hit rate 0.62% among 55,000. H1299-neo p53 null cells, ATP luminescence, 24 h, 32C. Potency, µM (doses to about 46.1 µM), for inactives: at the highest dose activity change, negative = cytotoxicity, hits mostly cytotoxic;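 further: potency means the concentration at half of the fitted maximal effect; 0% = DMSO only and -100% = full killing by 100 µM tamoxifen; nearly all actives have a fitted effect of over 55% in size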
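We seeded p53-null H1299-neo cells, incubated them overnight at 37C, and added compounds across a range up to 46 uM. After 24 hours at 32C, ATP reagent was applied for 20 min at room temperature and luminescence recorded.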
OvCa metastasis: ovarian cancer metastasis inhibition, 3D TME model. SKOV3ip1-GFP adhesion/invasion on 3D omental model, fluorescence. Potency, µM (titrated, usually from 45.8 µM), for inactives: top-dose activity change, negative = inhibition, actives largely listed as inhibitors. hit rate 0.1% among 46,000. AID 1963576;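 further: potency means the concentration at half of the fitted maximal effect; plate controls were DMSO wells for no effect and tomatine positive control wells for full effect; nearly all actives have a fitted effect of over 65% in size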
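A 3D layer of primary human omental fibroblasts, mesothelial cells, fibronectin and collagen I, grown 48 hr, received SKOV3ip1-GFP cells in serum-free medium plus compounds at 0.36-46 umol/L. After 2 hr RT and 16 hr 37 C, fixed adherent GFP cells were counted; normalized to DMSO and tomatine.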
NTMT1 inhibitor: inhibitors of human N-terminal methyltransferase NTMT1; Q9BV86; NTMT1 MTase-Glo SAH luminescence, purified enzyme; Potency, µM (titrated, usually from 114 µM), for the others: top-dose activity change, negative = inhibition, usual class: inhibitors; hit rate 2.5% among 59,000;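 further: potency means the concentration at half of the fitted maximal effect; plate controls were DMSO vehicle for no effect and no enzyme for full effect; nearly all actives have a fitted effect of over 65% in size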
p53null 39C kill: selectivity test: cytotoxicity in p53 null cells, nonpermissive temperature; H1299 p53-null (neo) cells, 39C, ATPlite viability, 24 h; Potency, µM (top dose mostly 46.1 µM), for the others: top-dose activity, negative = cell killing, hits mostly cytotoxic; hit rate 0.97% among 55,000;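 further: potency means the concentration at half of the fitted maximal effect; 0% = DMSO only and -100% = full killing by 100 µM tamoxifen; nearly all actives have a fitted effect of over 50% in size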
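Cells seeded at 600/well, 37C overnight. Compound added (up to 46 uM), plates shifted to 39C for 24 hr. ATPlite added, luminescence read after 20 min at room temperature.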
DRV1 agonist: GPR32 (DRV1) agonism, beta-arrestin recruitment | activation, % at 76.9 µM | CHO-K1 GPR32 beta-arrestin PathHunter luminescence, 90 min; zero percent set by DMSO-only wells | AID 1346428 | hit rate 2.5% among 48,000 | O75388;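 active means activation of at least 60% and not above a set upper limit, about 1 call in 100 departs from these limits; inconclusive means activation of 40% to 60%, or above that upper limit; inactive means activation under 40%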; further: 0% is about no effect
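PathHunter beta-arrestin recruitment in CHO-K1 cells stably expressing ProLink-tagged GPR32. Cells were exposed to compound for 90 min at 37 C, then chemiluminescence was read after 1 h detection at ambient temperature; DMSO served as basal control.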
Numbers without * were called inactive; i = inactive; ? = inconclusive; / = not tested or not shown; ! = repeats disagree; [ ] = dose if it differs, or a comment. Unless noted, the call rests on the fitted dose curve; in most records, active means well fitted curve in the direction sought with a large enough effect; inconclusive means small, poorly fitted or top-dose-only effect, or another doubt; inactive means no such curve, though single readings can be large; an effect the other way counts as inactive or inconclusive.

SMILES | GALC G270D up | p53null 32C kill | OvCa metastasis | NTMT1 inhibitor | p53null 39C kill | DRV1 agonist
COc1ccnc2[nH]cc(C(=O)C(=O)N3CCN(C(=O)c4ccccc4)CC3C)c12 (stereo unspecified) | / | / | / | -5%[57.5 µM] | / | /
CCCCn1c(NCc2ccc(OC)cc2O)nc2ccccc21 | i | -10% | 10% | ? | 8% | 70*
O=C(C1OC1/C=C/c1ccc2c(c1)OCO2)N1CCCCC1 (stereo unspecified) | / | / | / | 5%[57.5 µM] | / | /
Cc1[nH]c2ccccc2c1C1(O)C(=O)N(Cc2ccccc2Cl)c2ccccc21 (stereo unspecified) | i | -17% | ? | 0% | ? | 105*
CC1=CC(=O)C(=C(C)C)CC2C(C)(O)CCC12O (stereo unspecified) | / | / | / | -21%[57.5 µM] | / | /
Cc1nc2c(-c3ccccc3)c(C)nn2c(C)c1CCC(=O)NCc1cccc(Cl)c1 | i | -4% | i | -8% | -26% | 62*
COc1cc(C(=O)Nc2cc(C)ccc2OCc2cc(=O)n3cc(C)sc3n2)cc(OC)c1OC | i | 1% | -5% | 3% | -3% | 0
COc1ccc2oc(=O)c(C(=O)Nc3cccc(C(=O)O)c3)cc2c1 | i | 10µM* | 6% | -9% | 7.9µM* | -2
CC(C)c1ccc(NS(=O)(=O)c2ccc3nc(-c4ccccc4)[nH]c3c2)cc1 | i | ? | -2% | -16% | 20µM* | 110*
COc1ccc(C(=O)NCC(c2cccs2)S(=O)(=O)c2ccc(F)c(C)c2)cc1 (stereo unspecified) | i | 7% | -8% | 5% | 5% | 66*
COc1ccc(C)cc1NC(=O)c1ccc2c(=O)n3c(nc2c1)CCCCC3 | i | -6% | -2% | 79µM* | ? | -16
CO[C@@H](C(=O)N1Cc2[nH]nc(NC(=O)c3ccc(N4CCN(C)CC4)cc3)c2C1)c1ccccc1 | / | / | 13µM* | 2% | / | /
COc1ccccc1OCC(=O)O | / | -8% | / | / | 2% | /
Cc1cc(Br)ccc1NC(=O)c1coc(=O)c2ccccc12 | i | / | 5% | 7% | / | 72*
Cc1cc(-c2ccc(/C=C3\SC(=Nc4ccc(Cl)c(C(=O)O)c4)NC3=O)o2)c([N+](=O)[O-])cc1C | / | / | / | 25µM* | / | /
CCOC(=O)c1cccc(NC(=O)CN2C(=O)c3ccccc3Sc3ncccc32)c1 | i | 8% | 29% | -2% | -22% | 72*
CCOc1ccccc1N1CC(c2nc3ccccc3n2CCOc2ccc(OC)cc2)CC1=O (stereo unspecified) | i | 12% | -13% | 4% | -14% | 80*
COc1ccc(OC)c(NC(=O)c2c(NCc3ccc(C)o3)sc3c2CCCCC3)c1 | i | 27% | ? | ? | 9% | -19
CO[C@@H]1[C@@H](O)[C@H](O)[C@@H](n2c3c(Cl)cccc3c3c4c(c5c6cccc(Cl)c6[nH]c5c32)C(=O)NC4=O)O[C@H]1CO | / | / | / | -12% | / | /
CC(=O)N1CCc2cc(S(=O)(=O)NC(Cc3ccccc3)C(=O)Nc3ccc(Cl)cc3)ccc21 (stereo unspecified) | i | -3% | 11% | 0% | -25% | 96*
COc1ccc(C(=O)NCCc2csc(-c3ccc(Cl)cc3)n2)c(OC)c1 | i | 49% | 6% | ? | ? | 70*
C/C=C/C=C/C=C/C(=O)N(C)C(C(=O)NC(C)C(=O)N1CCCC1C(N)=O)C(C)C (stereo unspecified) | / | / | / | -15%[29.8 µM] | / | /
O=S(=O)(c1cccc(Cl)c1)n1c(/C=C/c2ccccc2Cl)nc2ccccc21 | i | 1.3µM* | -14% | 6.3µM* | 2.8µM* | 13
Cc1ccc(S(=O)(=O)Nc2ccccc2C(=O)Nc2ccc(-c3ccccc3)cn2)cc1 | / | / | / | 2%[57.5 µM] | / | /
Cn1nccc1Nc1nccc(-c2cc3c(s2)C(C)(C)N(CCN2CCOCC2)C3=O)n1 | / | / | / | 3% | / | /
SMILES | GALC G270D up | p53null 32C kill | OvCa metastasis | NTMT1 inhibitor | p53null 39C kill | DRV1 agonist
Cc1cc(C)cc(NC(=O)COc2cccc3c(=O)n(C)ccc23)c1 | i | -7% | i | -6% | 8% | 86*
FC(F)(F)c1ccccc1-c1nc(NCC23CC4CC(CC(C4)C2)C3)c2ccccc2n1 | / | / | / | -5%[57.5 µM] | / | /
O=C(NCc1ccccc1)[C@H](Cc1ccccc1)NC(=O)[C@H]1O[C@@H]1C(=O)NCCc1ccc(O)cc1 | / | / | / | 7% | / | /
[O-][n+]1ccccc1SSc1cccc[n+]1[O-] | i | / | / | 5µM* | / | 4
Cc1cccc(/C=N/Nc2cc(N3CCOCC3)nc(OCCc3ccccn3)n2)c1 | / | / | / | -22% | / | /
Cc1ccc(/C=C/c2nc3ccccc3n2S(=O)(=O)c2ccc(Br)cc2)cc1 | i | 6.3µM* | i | ? | 23% | 41
O=C(Nc1ccc(Br)cc1)c1ccc(F)c(S(=O)(=O)NC2CCCCCC2)c1 | i | 46% | ? | 7% | 5% | 8
Cc1[nH]c(C=C2C(=O)Nc3ccc(S(=O)(=O)N(C)c4cccc(Cl)c4)cc32)c(C)c1C(=O)N1CCN(C)CC1 | / | / | 13% | 4%[57.5 µM] | / | /
CCc1ccccc1NC(=O)Cn1c(=O)oc2ccccc21 | i | 12% | 11% | 2% | -12% | -6
COc1cccc(NC(=O)CC(=O)Nc2ccc3nc4n(c(=O)c3c2)CCCCC4)c1 | i | -4% | i | 0% | -5% | -10
C=CC1(C)C=C2C(=O)OC(=O)C3=C(CCCC3(C)C)C2(O)CC1 (stereo unspecified) | / | / | / | -1%[29.8 µM] | / | /
C=C1c2cccc(O)c2C(O)=C2C(=O)[C@]3(O)C(O)=C(C(N)=O)C(=O)[C@@H](N(C)C)[C@@H]3[C@@H](O)[C@H]12 | i | / | / | 25µM* | / | -1
CC(=O)c1c(O)cc2cccc3c2c1CC(C)(O)O3 (stereo unspecified) | / | / | / | -6%[57.5 µM] | / | /
CC(C)OCCCn1c(SCC(N)=O)nc2c(sc3ccccc32)c1=O | i | 2% | -27% | -2% | 19% | 115*
CCCCc1ccc(Nc2cc(C)nc(-n3nc(C)cc3C)n2)cc1 | i | 16% | i | ? | 13µM* | -19
COc1ccc(OCc2nc(-c3ccc(-n4cccc4)cc3)no2)cc1 | i | -12% | -9% | -13% | 8% | 117*
Cn1cc(Cl)c(C2N=C(Nc3nc4ccccc4o3)NC3=C2C(=O)CCC3)n1 (stereo unspecified) | / | / | / | 2% | / | /
CCN(c1ccccc1)S(=O)(=O)c1ccc2[nH]cc(C(=O)NC3CCCCC3)c(=O)c2c1 | i | 19% | i | 4% | 27% | 29
O=C(NO)c1cnc(N2C[C@H]3C[C@@H]2CN3c2cc(C(F)(F)F)ccn2)nc1 | / | / | / | 1% | / | /
CCCCCCCCCCCC1=C(O)C(=O)C=C(O)C1=O | / | / | -21% | 45µM*! | / | /
COc1cccc(CNC(=O)Cn2c(=O)oc3cc(S(=O)(=O)N4CCCCCC4)ccc32)c1 | i | 7% | -3% | ? | 25% | 76*
c1ccc(Cn2c(-c3ccc(OCC(C4CCNCC4)n4c(-c5ccccc5)nc5ccccc54)cc3)nc3ccccc32)cc1 (stereo unspecified) | / | / | / | 28µM* | / | /
N#Cc1cccc(S(=O)(=O)Nc2cnccc2C(=O)Nc2nc(-c3ccccc3)cs2)c1 | / | / | / | 22% | / | /
CCC(=O)N1CCc2cc(S(=O)(=O)CCC(=O)Nc3ccc(Cl)c(C(F)(F)F)c3)ccc21 | i | 14% | i | -7% | -6% | 88*

Source: PubChem BioAssay (National Center for Advancing Translational Sciences (NCATS))
